# Reference: PubChem BioAssay (EPA / NIEHS)
# Inconclusive results are not listed. Activity calls are given as the source filed them. Rule for the calls, unless noted: active = hit-call score of the fitted dose curve at least 0.9, where 1 is the maximum; inactive = score below 0.9.
# What was measured:
# [1] = TAMU_PeakParms_SingleDonor1434_Asystole: Texas A&M University (TAMU) 1.5-hr Human Induced Pluripotent Stem Cell (iPSC)-derived Cardiomyocytes Calcium (Ca+2) Flux Assay for Cardiotoxicity: Asystole (quiescence of beating) (AID 2284328; active = hit-call score of the fitted dose curve at least 0.9, where 1 is the maximum)
# Experimental: TAMU_PeakParms is a cell-based, multiplexed-readout assay that uses iPSC-derived cardiomyocytes with measurements taken at 1.5 hours after chemical dosing in a microplate: 384-well plate.TAMU_PeakParms_SingleDonor1434_Chronotopy is a phenotype derived from the peak.freq.avg parameter and uses an EC95 as its POD (95% decrease in beat rate, compared to controls). Peak.Freq.Avg measures the average peak frequency, in beats per second, using Fluorescence intensity as a functional reporter from Calcium (Ca+2) flux assay technology. There is no preprocessing performed on the data used to model this phenotype.Data from the assay component TAMU_PeakParms_SingleDonor1434_Asystole was analyzed into 1 assay endpoint. This assay endpoint, TAMU_PeakParms_SingleDonor1434_Asystole, was analyzed in the positive analysis fitting direction relative to DMSO as the negative control and baseline of activity. Using a type of functional reporter, loss-of-signal activity can be used to understand changes in the cardiac function. To generalize the intended target to other relatable targets, this assay endpoint is annotated to the cardiomyocyte function intended target family, where the subfamily is cessation of beating. […]
# [2] = IUF_NPC1_cytotoxicity_72hr: Cytotoxicity Assessment at 72 hours in the Leibniz Research Institute for Environmental Medicine (IUF) Neural Progenitor Cell Proliferation Assay (NPC1) (AID 2284332; active = hit-call score of the fitted dose curve at least 0.9, where 1 is the maximum;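 note: rising LDH signal means more cytotoxicity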)
# Procedure, shortened: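 Cytotoxicity by LDH membrane-integrity assay on medium supernatants, fluorescence via resazurin reduction, after 3-day single exposure of primary hNPC spheres at 37C, pH 7.2-7.6 with growth factors. Fitted upward against baseline.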
# [3] = CCTE_Mundy_HCI_iCellGluta_NOG_NeuronCount: CCTE's Neurite Outgrowth Assay in iCellGluta cells for Neuron Count, Mundy Lab (AID 2284340; active = hit-call score of the fitted dose curve at least 0.9, where 1 is the maximum;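 note: cells fixed about 48 h after compound addition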)
# Procedure, shortened: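 Neuron count read by automated high-content imaging of Hoechst 33342 and betaIII-tubulin/Alexa Fluor-488 labelling in human iPSC glutamatergic neurons. Activity fitted relative to DMSO.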
# [4] = CCTE_Mundy_HCI_iCellGluta_NOG_NeuriteCount: CCTE's Neurite Outgrowth Assay in iCellGluta cells for Neurite Count, Mundy Lab (AID 2284342; active = hit-call score of the fitted dose curve at least 0.9, where 1 is the maximum;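 note: chemical exposure about 48 hours starting 2 hours after plating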)
# SERPINA7 (gene 6906) = assay: CCTE_GLTED_hTBG: CCTE's human Thyroxine-binding Globulin (TBG) Inhibition Assay, Great Lakes Toxicology and Ecology Division (GLTED) Lab (AID 2284343; active = hit-call score of the fitted dose curve at least 0.9, where 1 is the maximum;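 note: active chemicals lower fluorescence versus DMSO baseline by displacing probe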)
# Procedure, shortened: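 Cell-free displacement of the fluorescent probe ANSA from human thyroxine-binding globulin after 2 h exposure. Read-out at ex 380/em 475 nm; DMSO baseline.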
# [5] = CCTE_Deisenroth_5AR_NBTE_acceptor: CCTE's 5alpha-reductase NanoBRET Target Engagement Assay - Autofluorescence Screen, Deisenroth Lab (AID 2284321); conditions: actives raise or lower the signal;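 note: compound fluorescence in the acceptor channel under 460 nm excitation flags autofluorescence artifacts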
# Procedure, shortened: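 Acceptor-channel fluorescence flags artifacts, with excitation fixed at 460 nm. Nominal 100 uM chemical samples were read in triplicate runs, and signal changes were fitted in both directions relative to DMSO.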
# SRD5A2 (gene 6716) = assay: CCTE_Deisenroth_5AR_NBTE_ratio: CCTE's 5alpha-reductase NanoBRET Target Engagement Assay - Ratio, Deisenroth Lab (AID 2284322); conditions: actives raise or lower the signal
# Procedure, shortened: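 HEK293T cells transiently expressing an SRD5A2-NanoLuc fusion (20 h post-transfection) were exposed to test chemical (10 nM - 29.9 uM, 8 points) for 3 h, then testosterone tracer for a further 2 h. Acceptor/donor BRET ratio was fitted bidirectionally against DMSO baseline.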
# [6] = CCTE_Padilla_ZF_Score.Craniofacial: CCTE's 144 Hour Post-fertilization zebrafish Assay Score for Craniofacial Malformation, Padilla Lab (AID 2284405)
# Experimental: CCTE_Padilla_ZF_Phenotype_Score is a whole embryo, multiplexed assay using zebrafish ova exposed for 144 hours post fertilization on a 96-well plate.CCTE_Padilla_ZF_Score.Craniofacial is one of one assay component(s) measured or calculated from the CCTE_Padilla_ZF_Phenotype_Score assay. It is designed to make measurements of zebrafish development as detected with brightfield microscopy of developing zebrafish embryos.Data from the assay component CCTE_Padilla_ZF_Score.Craniofacial was analyzed into 1 assay endpoints. This assay endpoint, CCTE_Padilla_ZF_Score.Craniofacial, was analyzed in the positive analysis fitting direction relative to DMSO as the negative control and baseline of activity. Using a type of viability reporter, gain-of-signal activity can be used to understand changes in developmentals as they relate to the whole embryo. To generalize the intended target to other relatable targets, this assay endpoint is annotated to the zebrafish development intended target family, where the subfamily is craniofacial morphogenesis.
# Zebrafish husbandry: Wild type adult zebrafish (Danio rerio; undefined outbred stock obtained from Aquatic Research Organisms, Hampton, NH, 03842) were housed in an AAALAC-approved animal facility at 28C with a 14:10 h light: dark cycle (lights on at 08:30 h). Adult fish (2-3 females per male; density = 15-20 adults per tank) were kept in one of several 9-liter (L) flow-through colony tanks (Aquaneering Inc., San Diego, CA). All adults in a colony tank were placed in a 2 L (static) breeding tank (Aquatic Habitats, Apopka, FL) one hour prior to light onset. Typically, adults from two to three colony tanks were mated on the same day. Two hours after light onset the adults were returned to the colony tank. […]
# [7] = CCTE_Padilla_ZF_Score.Edema: CCTE's 144 Hour Post-fertilization zebrafish Assay Score for Edema Malformation, Padilla Lab (AID 2284406)
# Procedure, shortened: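 Edema scored at 6 dpf by two blinded observers under a stereo microscope, in single outbred wild-type larvae exposed from 6-8 hpf in sealed wells (Hanks', 26C, 14:10 h light) and chemical-free after a 5 dpf rinse.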
# [8] = CCTE_Padilla_ZF_Score.Spine: CCTE's 144 Hour Post-fertilization zebrafish Assay Score for Spine Malformation, Padilla Lab (AID 2284407)
# Procedure, shortened: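 Spine malformation scored at 6 dpf by two independent blinded observers under stereomicroscope, after static sealed exposure from 6–8 hpf at 26C in Hanks' solution with rinse on 5 dpf. Positive-direction fit against DMSO control.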
smiles,measurement,setting,value
O=C(O)CCCC[C@@H]1SC[C@@H]2NC(=O)N[C@@H]21,outcome,[1],inactive
Nc1ncn([C@@H]2O[C@H](CO)[C@@H](O)[C@H]2O)c(=O)n1,outcome,[2],inactive
same,outcome,[3],inactive
same,outcome,[4],inactive
CN(C)c1ccc(N=Nc2ccccc2C(=O)O)cc1,AC50,SERPINA7 (gene 6906),25.6 µM (active)
CCCCC(CC)CCC(CC(C)C)OS(=O)(=O)O (stereo not drawn),AC50,SERPINA7 (gene 6906),11.1 µM (active)
CCCc1ccc(OC)cc1,outcome,[5],inactive
same,outcome,SRD5A2 (gene 6716),inactive
CC1=NN(c2cc(S(=O)(=O)O)ccc2Cl)C(=O)C1N=Nc1ccccc1 (stereo not drawn),outcome,[5],inactive
same,AC50,SRD5A2 (gene 6716),10 µM (active)
same,outcome,SERPINA7 (gene 6906),inactive
CCN(CCC#N)c1ccc(N=Nc2c(Cl)cc([N+](=O)[O-])cc2Cl)cc1,outcome,[5],inactive
same,AC50,SRD5A2 (gene 6716),10 µM (active)
Oc1ccc(Cl)cc1Cc1cc(Cl)ccc1O,outcome,[5],inactive
same,AC50,SRD5A2 (gene 6716),29 µM (active)
same,AC50,SERPINA7 (gene 6906),0.072 µM (active)
O=C(C=Cc1ccccc1)OCc1ccccc1,AC50,SERPINA7 (gene 6906),25.7 µM (active)
CN(C)c1ccc(C(=N)c2ccc(N(C)C)cc2)cc1,outcome,[5],inactive
same,AC50,SRD5A2 (gene 6716),22.6 µM (active)
CCCCCCCC[N+](C)(CCCCCCCC)CCCCCCCC,AC50,[5],8.7 µM (active)
same,AC50,SRD5A2 (gene 6716),20.1 µM (active)
CC=CC(F)(F)C(F)(F)C(F)(F)F,outcome,[6],inactive
same,outcome,[7],inactive
same,outcome,[8],inactive
CCOC(=O)Cc1cccc2ccccc12,AC50,SERPINA7 (gene 6906),13.4 µM (active)
CCOC(F)(F)C(F)(F)C(F)(F)C(F)(F)F,outcome,[6],inactive
same,outcome,[7],inactive
same,outcome,[8],inactive
Cc1ccc(C(C)c2ccc(C)c(C)c2)cc1C,outcome,[5],inactive
same,AC50,SRD5A2 (gene 6716),50 µM (active)
same,AC50,SERPINA7 (gene 6906),1.8 µM (active)
CC1(C)S[C@@H]2[C@H](NC(=O)COc3ccccc3)C(=O)N2[C@H]1C(=O)O,outcome,[2],inactive
same,outcome,[4],inactive
CCCCCCCC/C=C\CCCCCCCC(=O)O,outcome,[5],inactive
same,outcome,SRD5A2 (gene 6716),inactive
same,AC50,SERPINA7 (gene 6906),8.56 µM (active)
C1CN(SSN2CCOCC2)CCO1,outcome,[5],inactive
same,outcome,SRD5A2 (gene 6716),inactive
CCCCCCCCCCCCCOP(=O)(O)O,AC50,SERPINA7 (gene 6906),2.24 µM (active)
FC(F)=C(F)OC(F)(F)C(F)(F)C(F)(F)F,outcome,[6],inactive
same,outcome,[7],inactive
same,outcome,[8],inactive
O=c1cc(-c2ccccc2)oc2ccccc12,AC50,SERPINA7 (gene 6906),18.5 µM (active)
COC(=O)c1c(C)cc(O)c(C)c1O,outcome,[5],inactive
same,outcome,SRD5A2 (gene 6716),inactive
N[C@H]1C(O)O[C@H](CO)[C@H](O)[C@@H]1O (stereo partly drawn),outcome,[3],inactive
same,outcome,[4],inactive
CC(C)(C)c1ccc(OC(=O)c2ccccc2O)cc1,AC50,SERPINA7 (gene 6906),1.69 µM (active)
